Results taken from PubChem BioAssay AID894 (National Center for Advancing Translational Sciences (NCATS), 2007).
About 6,500 (4.3%) of roughly 150,000 compounds were called active. About 12% were inconclusive and are not listed. The full list was thinned out, with actives kept by preference. Values without a mark were called inactive. The call rests on the fitted dose curve; in most records, active means well fitted inhibition curve with a large enough effect (not every such curve was filed as active); inconclusive means small, poorly fitted or top-dose-only effect, or another doubt; inactive means no such curve, though single readings can be large or run the other way.

Target: 15-hydroxyprostaglandin dehydrogenase [NAD(+)] (Homo sapiens) (UniProt P15428)
Test: qHTS Assay for Inhibitors of HPGD (15-Hydroxyprostaglandin Dehydrogenase)
Details: purified HPGD, NADH fluorescence kinetic, PGE2 substrate; activity change, negative = inhibition: active compounds read low
Source text: Human 15-Hydroxyprostaglandin dehydrogenase (HPGD) catalyzes the inactivation of prostaglandin E2, and plays a major role in cancer biology by antagonizing the oncogenic potential of cyclooxygenase type 2 (COX2). Assays are available, based on absorbance/fluorescence increase of NADH with the substrate 15-OH prostaglandin E2. References 1. Myung SJ, Rerko RM, Yan M, Platzer P, Guda K, Dotson A, Lawrence E, Dannenberg AJ, Lovgren AK, Luo G, Pretlow TP, Newman RA, Willis J, Dawson D, Markowitz SD. 15-Hydroxyprostaglandin dehydrogenase is an in vivo suppressor of colon tumorigenesis. […] 2. Yan M, Rerko RM, Platzer P, Dawson D, Willis J, Tong M, Lawrence E, Lutterbaugh J, Lu S, Willson JK, Luo G, Hensold J, Tai HH, Wilson K, Markowitz SD. 15-Hydroxyprostaglandin dehydrogenase, a COX-2 oncogene antagonist, is a TGF-beta-induced suppressor of human gastrointestinal cancers. Proc Natl Acad Sci U S A. 2004 Dec 14;101(50):17468-73. 3. Yang L, Amann JM, Kikuchi T, Porta R, Guix M, Gonzalez A, Park KH, Billheimer D, Arteaga CL, Tai HH, Dubois R, Carbone DP, Johnson DH. Inhibition of Epidermal Growth Factor Receptor Signaling Elevates 15-Hydroxyprostaglandin Dehydrogenase in Non-Small-Cell Lung Cancer. Cancer Res. 2007 Jun 15;67(12):5587-5593. Inhibition of HPGD activity was screened by utilizing prostaglandin as an electron donor and NAD+ as an electron acceptor/cofactor. An increase in the fluorescence intensity due to conversion of NAD+ to NADH was used to measure the enzyme activity. NIH Chemical Genomics Center [NCGC] Structural Genomics Consortium [SGC]
Buffer: 50 mM Tris-HCl, 0.01% Tween 20, pH 8. Enzyme Buffer: 50 mM Tris-HCl, 0.5 mM NAD+ and 0.01% Tween 20, pH 8. Reagents/Controls: Buffer in columns 3 and 4 as negative control (no enzyme). Substrate/cofactor solution: 1 mM NAD+ and 30 uM prostaglandin (Sigma, prostaglandin E2, # P5640) final concentrations dispensed throughout the plate. Enzyme: 20 nM HPGD final concentration in columns 1, 2, 5-48. Column 1 and 2 is neutral (100% activity). A titration of control inhibitor GW5074 (G6416 Sigma-Aldrich, St. Louis, MO) top concentration 10 mM in DMSO, then 1:2 dilution for a total of 16 concentrations in duplicate) was pin-transferred into column 2. Assay Steps: Three uL of enzyme were dispensed to 1536-well Greiner black solid bottom plates. Compounds and control inhibitor (23 nL) were transferred via Kalypsys PinTool. The plates were incubated for 15 min at room temperature, and then 1 uL of substrate/cofactor solution was added to start the reaction. The plates were immediately transferred to and read 5 times every 30 seconds on ViewLux High-throughput CCD imager (Perkin-Elmer) using 360 nm excitation and 450 nm emission fluorescence protocol. The fluorescence intensity difference between the last and the first time points was used to compute reaction progress.
On the % scale 0 is the no-effect control and ±100 the full control effect; potency means the concentration at half of the fitted maximal effect.

15-hydroxyprostaglandin dehydrogenase [NAD(+)] (Homo sapiens), sequence (P15428 whole entry, looked up): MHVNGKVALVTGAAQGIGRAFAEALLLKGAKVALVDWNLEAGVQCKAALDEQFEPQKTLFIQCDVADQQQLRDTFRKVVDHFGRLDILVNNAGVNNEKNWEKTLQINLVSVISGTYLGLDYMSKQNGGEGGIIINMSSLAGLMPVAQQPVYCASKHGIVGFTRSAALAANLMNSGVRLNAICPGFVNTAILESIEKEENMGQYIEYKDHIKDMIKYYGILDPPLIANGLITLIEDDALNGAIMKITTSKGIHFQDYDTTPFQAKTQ

SMILES | activity change, negative = inhibition | Potency
CCCNC(=O)NC(=O)COC(=O)CC(NC(N)=O)c1ccc(Cl)cc1 (stereo not drawn) | -4.57% | –
Cc1sc2ncnc(Sc3nc4ccccc4s3)c2c1C | -10.4% | –
c1ccc(Nc2n[nH]nc2-c2ccccc2)cc1 | – | 14.1 µM (active)
COc1ccc(CC(=O)Nc2cc(S(=O)(=O)N3CCCCC3)ccc2N2CCN(C)CC2)cc1 | -7.18% | –
Cc1nc2ccccc2cc1C(=O)N/N=C/c1ccc([N+](=O)[O-])cc1 | -5.88% | –
CCCc1cc(=O)n2[nH]c(SCc3ccccc3)nc2n1 | -15.8% | –
O=C(CSc1nc(-c2ccco2)cc(C(F)(F)F)n1)NCc1cccs1 | -3.58% | –
O=C(NNC(=O)c1cc2c(s1)CCCC2)c1ccccc1 | -17.6% | –
CC1CCN(c2ccc(C(=O)Nc3nnc(C4CC4)s3)cc2[N+](=O)[O-])CC1 | -7.37% | –
O=C(NC1CC1)c1ccc2c(c1)NC(=O)c1ccccc1S2 | – | 20 µM (active)
CC(=O)N1c2ccccc2N(Cc2ccc([N+](=O)[O-])cc2)C(=O)C1(C)C | -6.13% | –
Cc1ccccc1OCC(=O)Nc1nc(C)c(C(=O)N(C)C)s1 | -1.51% | –
CC(C)(C)c1ccc(C(=O)NCCC(=O)NCc2ccco2)cc1 | -15.3% | –
CC(C)OC(=O)c1cc(NC(=O)C2C3CCC(O3)C2C(=O)O)cc(C(=O)OC(C)C)c1 (stereo not drawn) | -13.2% | –
CONc1nc2nonc2nc1NOC | -6.28% | –
Cc1ccsc1/C=N/n1c(=S)[nH]nc(C)c1=O | -6.69% | –
O=C1c2ccccc2C(O)N1Cc1ccccc1Cl (stereo not drawn) | – | 12.6 µM (active)
COc1ccc(NC(=O)COC(=O)c2ccc(NS(=O)(=O)/C=C/c3ccccc3)cc2)cc1 | -13.7% | –
CC1=C(C)CC2C(=O)N(c3cccc4ccccc34)C(=O)C2C1 (stereo not drawn) | – | 25.1 µM (active)
Cc1cc(C)cc(OCC(=O)NNC(=O)CCN2C(=O)c3ccccc3C2=O)c1 | -12.4% | –
C/C(=N\NC(=O)CCn1nc(C)cc1C)C(C)(C)C | -2.63% | –
CCOc1cccc(NC(=O)C2CCCN(S(=O)(=O)c3ccc(OC)cc3)C2)c1 (stereo not drawn) | -17% | –
COC(=O)c1nc2ccccc2s1 | 0.316% | –
CCCCC(CC(C)O)c1n[nH]c(=S)n1-c1ccccc1 (stereo not drawn) | -3.38% | –

SMILES | activity change, negative = inhibition | Potency
Cc1ccc(S(=O)(=O)N2CCC(C(=O)N[C@@H](C)C(=O)NCc3ccco3)CC2)cc1 | -1.88% | –
O=C(CSc1nnc(Nc2ccccc2)s1)Nc1cccnc1Cl | -3.17% | –
CCSc1ccccc1C(=O)NCc1ccc(OC)cc1 | – | 2.51 µM (active)
N#Cc1c(NC(=O)c2ccc(N3CCOCC3)c([N+](=O)[O-])c2)sc2c1CCCC2 | -10.9% | –
COc1cccc(NC(=S)NCc2ccco2)c1 | – | 11.2 µM (active)
COc1ccc(N(C(=O)c2ccc(C)cc2)S(=O)(=O)c2cccs2)cc1 | -10% | –
CCS(=O)(=O)n1nc(-c2ccc(OC)cc2)nc1SC | -4.54% | –
CCOC(=O)c1cc2n(c1C)-c1ccccc1C2=O | -17.5% | –
O=C(Nc1nnc(SCc2ccccc2)s1)c1ccco1 | -28% | –
CCOC(=O)c1nc(-c2ccc3c(c2)OCO3)[nH]c1C | -11.1% | –
Cc1cc(=O)[nH]c(SCc2cccc(F)c2)n1 | -22.9% | –
Cc1cc(C)c(C#N)c(SCC(=O)NN2CC(=O)N(c3ccccc3F)CC2=O)n1 | -14% | –
COc1ccc(-n2nnc3c(=O)n(CC(=O)N4CCC(Cc5ccccc5)CC4)cnc32)cc1 | -23.8% | –
COc1cc2ccccc2cc1C(=O)Nc1ccc(S(=O)(=O)Nc2cc(C)on2)cc1 | – | 20 µM (active)
COc1ccc(Cn2c(-c3ccc(Cl)cc3)c[n+]3ccccc23)cc1 | 1.07% | –
O=C(c1cccc2ccccc12)N1CCN(c2ccccc2F)CC1 | -14.2% | –
CC(=O)Nc1ccc(C(=O)OCC(=O)Nc2ccc([N+](=O)[O-])cc2C(F)(F)F)cc1 | -4.2% | –
CCOC(=O)c1c(NC(=O)C2CCN(S(=O)(=O)c3ccc(Cl)cc3)CC2)sc2c1CCCC2 | -27.2% | –
C/C(=N\NC(=O)c1ccccc1C)c1ccc(N2CCOCC2)cc1 | -15.3% | –
COCCn1c(=S)[nH]c2cc(C(=O)NCCc3ccc(OC)c(OC)c3)ccc2c1=O | -4.68% | –
COc1ccc(C(=O)CSc2n[nH]c(N)n2)cc1 | -10.7% | –
Cc1cc(C)nc(SCc2ccccc2C#N)n1 | -12.7% | –
Cc1cc(C)n(C(=O)CCNC(=O)c2ccccc2Cl)n1 | – | 15.8 µM (active)
O=C(Oc1ccccc1)c1ccc2nccnc2c1 | -13% | –

SMILES | activity change, negative = inhibition | Potency
CCn1c(=O)cc(SCC(=O)NCc2ccc3c(c2)OCO3)c2ccccc21 | -4.58% | –
COCCNC(=S)N/N=C/c1c(C)[nH]c2ccccc12 | -19.3% | –
COc1cccc(-n2c(SCC(=O)NC3CCCCC3)nc3n[nH]c(C)c3c2=N)c1 | – | 15.8 µM (active)
COc1cc(OC)cc(C(=O)NCC(=O)OCc2csc(-c3ccccc3)n2)c1 | -9.37% | –
O=C(Nc1nc(-c2ccc3c(c2)OCO3)cs1)c1ccncc1 | -1.69% | –
CCOC(=O)c1c(NC(=O)c2ccc(N3CCOCC3)c([N+](=O)[O-])c2)sc(C)c1C | -7.82% | –
Cc1ccc(OCCCC(=O)N2CCOCC2)c(C)c1 | – | 20 µM (active)
COc1ccc(-c2[nH]ncc2/C=N/NC(=O)c2cc(Br)ccc2O)c(OC)c1 | -16.3% | –
Oc1cc2c(cc1O)CN(C(=S)NCCc1ccc(Cl)cc1)CCC2 | – | 14.1 µM (active)
O=C(CSc1nc(-c2ccccc2)cs1)Nc1cccc([N+](=O)[O-])c1 | -24.6% | –
O=C(COC(=O)c1c2c(nc3ccccc13)/C(=C\c1cccs1)CCC2)Nc1ccccc1Cl | -25.4% | –
O=C(NCCc1ccccc1)c1ccc(OCCOc2ccccc2)cc1 | -14.9% | –
Cc1cccc(N2CCN(C(=O)/C=C/c3ccco3)CC2)c1C | -20.4% | –
CCCc1nc(SCC(=O)Nc2ccc(S(=O)(=O)N(C)C)cc2)c2ccccc2n1 | -22.1% | –
COC(=O)CCNc1ccc2c(c1)OCCO2 | -9.02% | –
CCCCOc1ccc(C(=O)NCc2ccco2)cc1 | – | 15.8 µM (active)
O=C(O)c1cccc(N2C(=O)Nc3ccccc3N2O)c1 | -2.37% | –
CC(=O)NC1=NN(C(C)=O)C(C)(c2ccc(C)cc2)S1 (stereo not drawn) | -5.01% | –
CC1(C)CCCC2=C1CC1C(=O)N(c3ccccc3)C(=O)C1C2 (stereo not drawn) | 0.735% | –
Cc1onc(-c2c(Cl)cccc2Cl)c1C(=O)c1c[nH]c(C(=O)NC2CC2)c1 | -1.05% | –
c1c2c(cc3sc(N4CCCCC4)nc13)OCCO2 | – | 25.1 µM (active)
Oc1ccc(Br)cc1C=Nc1ccc2[nH]ncc2c1 | -20.6% | –
Cc1cc(C)nc(SC2CCCCC2NS(=O)(=O)c2ccc(Cl)cc2)n1 (stereo not drawn) | -1.86% | –
CCc1ccc(NC(=O)c2ccc(Cn3cc([N+](=O)[O-])cn3)cc2)cc1 | -0.318% | –

SMILES | activity change, negative = inhibition | Potency
CCCCC(NS(=O)(=O)c1ccc(C)cc1)C(=O)Oc1ccc2c3c(c(=O)oc2c1)CCC3 (stereo not drawn) | -8.04% | –
CCCCC1S/C(=N/N=C/c2cccs2)NC1=O (stereo not drawn) | -7.59% | –
CCOC(=O)c1cc2n(c1N)-c1ccccc1C2=O | – | 31.6 µM (active)
Cc1c(Br)c([N+](=O)[O-])nn1CC(=O)Nc1sc2c(c1C(=O)OC(C)C)CCC(C)C2 (stereo not drawn) | -1.95% | –
CCOC(=O)Nc1ccccc1N1C(=O)c2ccccc2C1=O | -2.62% | –
Cc1nnc(-c2ccc(Oc3ccc(C)c(C)c3)c([N+](=O)[O-])c2)o1 | – | 10 µM (active)
O=C(c1cccs1)n1nc(NCc2ccccc2)nc1NCc1ccccc1 | -18.3% | –
N#CC1=C(N)N(c2ccccc2)C2=C(C(=O)CCC2)C1c1ccccc1 (stereo not drawn) | -8.89% | –
Cc1cc([N+](=O)[O-])c(-c2ccc(/C=N/n3cnnc3)o2)cc1Cl | -28.3% | –
CCCCCNC(=O)c1cccnc1SCC(=O)Nc1ccccc1OC | – | 10 µM (active)
COc1cccc(C(=O)NNC(=O)c2ccccc2Br)c1 | -0.052% | –
O=C1N(c2ccc(Cl)cc2)C(c2ccc(Cl)cc2)N2CCCN12 (stereo not drawn) | 4.12% | –
COc1ccc(NC(=S)N2CCCC(CO)C2)c(OC)c1 (stereo not drawn) | -2.74% | –
CC1=C[C@H]2Cc3cc(C)cc(C)c3S(=O)(=O)[C@@H]2C=C1 | -8.5% | –
Cc1ccc(/C=N\n2c(-c3ccccc3)n[nH]c2=S)s1 | – | 11.2 µM (active)
CC(=O)[C@H](C(c1ccccc1)N1CCOCC1)N1CCOCC1 (stereo partly drawn) | -6.44% | –
O=C(CCCOc1ccccc1)NCc1ccco1 | – | 12.6 µM (active)
COc1ccc(NC(=O)c2nc(-n3nc(C)cc3C)ccc2Cl)cc1Cl | -17.4% | –
CN(C)/C=C/C(=O)c1ccccc1F | -27.4% | –
C=CCOc1ccc(/C=N/n2cncn2)cc1OC | -24.2% | –
O=C(c1cc(-c2cccc(O)c2)on1)N1CCc2ccccc2C1 | – | 25.1 µM (active)
